Experiment [1] in a line: qHTS assay to identify small molecule antagonists of the retinoid acid receptor (RAR) signaling pathway - cell viability counter screen (AID 1159551). Note: nearly all actives have a fitted effect of over 35% in size. Note: potency is the fitted concentration of half-maximal effect. The method, boiled down: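 Retinol-stimulated (1 uM final) C3RL4 cells, compound 6 h, 37 C; readout CellTiter-Glo luminescence (ATP) after 30 min RT incubation.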
A general note: In qHTS, concentration-response curves come from the screen itself.

Experiment [2] in a line: qHTS assay to identify small molecule antagonists of the estrogen related receptor (ERR) signaling pathway from Tox21 library - cell viability counter screen (AID 1224834). Note: nearly all actives have a fitted effect of over 30% in size. Note: potency is the fitted concentration of half-maximal effect. The method, boiled down:
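After 17.5 h of compound exposure at 37 C, ERR cells are incubated with CellTiter-Fluor for 30 min and fluorescence intensity serves as the viability measure.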

Experiment [3] addresses Luciferin 4-monooxygenase (Photinus pyralis) (UniProt P08659). Put plainly: qHTS assay to identify small molecule inhibitors of firefly luciferase (AID 1224835). Note: nearly all actives have a fitted effect of over 25% in size. Note: potency is the fitted concentration of half-maximal effect. The method in brief: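 Inhibition of purified Photinus luciferase is measured by luminescence. Substrate levels (D-luciferin, ATP) sit at their KM values. Each compound is tested in a concentration series.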
The nature of experiment [4]: qHTS assay to identify small molecule agonists of the constitutive androstane receptor (CAR) signaling pathway - cell viability counter screen (AID 1224836). Note: nearly all actives have a fitted effect of over 45% in size. Note: potency is the fitted concentration of half-maximal effect. The method in brief: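 HepG2 cells stably carrying hCAR and a CYP2B6-2.2kb reporter were plated 4 h, then given compounds at 15 concentrations plus PK11195 (final 0.75 uM). After 23 h at 37 C, viability was read by CellTiter-Fluor fluorescence.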

Experiment [5] in a line: qHTS assay to identify small molecule antagonists of the constitutive androstane receptor (CAR) signaling pathway - cell viability counter screen (AID 1224837). Note: nearly all actives have a fitted effect of over 45% in size. Note: potency is the fitted concentration of half-maximal effect. The method, boiled down:
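Counter screen run in HepG2-CYP2B6-hCAR cells: 4 hr settle, compound titration (15 concentrations) with 50 nM CITCO, 23 hr at 37 C/5% CO2, CellTiter-Fluor fluorescence.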

Experiment [6] deals with Nuclear receptor subfamily 1 group I member 3 (Homo sapiens) (UniProt Q14994). Put plainly: qHTS assay to identify small molecule agonists of the constitutive androstane receptor (CAR) signaling pathway (AID 1224839). For activation: series mostly up to about 92 µM. Note: nearly all actives have a fitted effect of over 15% in size. Note: potency is the fitted concentration of half-maximal effect. The method in brief: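 HepG2 cells stably expressing hCAR and a CYP2B6-2.2kb luciferase reporter were treated with compounds at 15 concentrations plus 0.75 uM PK11195 (final) for 24 h at 37 C; luminescence was read after ONE-Glo addition.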

Experiment [7] is described as follows: qHTS assay to identify small molecule antagonists of the estrogen related receptor signaling pathway with the pleiotropic PPARgamma coactivator (PGC) from Tox21 10K library - cell viability counter screen (AID 1224840; active = well fitted cell-killing curve with a large enough effect in the repeat runs, not every such curve was filed as active; note: nearly all actives have a fitted effect of over 40% in size; note: potency is the fitted concentration of half-maximal effect). The method, boiled down:
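Following seeding of 2,000 PGC/ERR cells/well and 6 hours' incubation, test compounds were delivered in DMSO. The plates then sat 17.5 hours at 37 C before a fluorogenic live-cell protease reagent (CellTiter-Fluor) was read after 30 min.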

The nature of experiment [8]: qHTS assay to identify small molecule agonists of the hypoxia (HIF-1) signaling pathway - cell viability counter screen (AID 1224844; calls by dose curve; note: nearly all actives have a fitted effect of over 50% in size; note: potency is the fitted concentration of half-maximal effect). The method, boiled down:
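Cells (HRE-bla ME-180, 2,000 per well) sat 5 hrs at 37C, got compound for 17 hrs, were read for CCF4-AM FRET, and were finally lysed with CellTiter-Glo for a 30 min room-temperature luminescence read.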

A short description of experiment [9]: qHTS assay to identify small molecule agonists of H2AX (AID 1224845; active = well fitted activation curve with a large enough effect in the signal ratio in the repeat runs, not every such curve was filed as active; the % refers to the signal ratio; note: potency is the fitted concentration of half-maximal effect). The method in brief: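 Phospho-H2AX Ser139 measured by HTRF (ex 320 nm; em 665 and 620 nm) after 24 hr antibody incubation. Compounds, 15 concentrations, 0.76% DMSO, were applied to CHO-K1 cells for 3hr at 37C before lysis.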
Experiment [10] has as its target Nuclear receptor subfamily 1 group I member 3 (Homo sapiens) (UniProt Q14994). Put plainly: qHTS assay to identify small molecule antagonists of the constitutive androstane receptor (CAR) signaling pathway (AID 1224838). Note: nearly all actives have a fitted effect of over 40% in size. Note: potency is the fitted concentration of half-maximal effect. The method, boiled down: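 Cell line: HepG2 double-stable for hCAR and CYP2B6-2.2kb reporter. Agonist: CITCO, 50 nM final. Compounds: 15 concentrations, 24 h, 37 C. Detection: ONE-Glo luminescence.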

Experiment [11] concerns the target Thyrotropin receptor (Homo sapiens) (UniProt P16473). Put plainly: qHTS assay to identify small molecule agonists of the thyroid stimulating hormone receptor (TSHR) signaling pathway (AID 1224843; calls by dose curve; note: nearly all actives have a fitted effect of over 45% in size; note: potency is the fitted concentration of half-maximal effect). The method, boiled down:
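Screening of the Tox21 10K collection used HEK293 cells engineered with TSHR at 800 cells per well. After a 30-min room-temperature compound exposure, HTRF cAMP reagents were added and fluorescence recorded 1 h later.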

A short description of experiment [12]: qHTS assay to identify small molecule antagonists of the estrogen related receptor signaling pathway with the pleiotropic PPARgamma coactivator (PGC) from Tox21 10K library (AID 1224841; call rule not given here; note: actives are mostly falling curves and most rising ones were filed inactive; nearly all actives have a fitted effect of over 50% in size; note: potency is the fitted concentration of half-maximal effect). The method in brief:
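qHTS antagonist format: PGC/ERR cells, 2k/well, compound in DMSO by pin transfer after 6 h attachment, 18 h treatment at 37 C, One-Glo luminescence read at 30 min.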

Experiment [13] in a line: qHTS assay to identify small molecule agonists of the estrogen related receptor signaling pathway with the pleiotropic PPARgamma coactivator (PGC) from Tox21 10K library (AID 1224842). Note: nearly all actives have a fitted effect of over 15% in size. The method, boiled down:
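Luminescence from One-Glo (30 min, room temperature) measured after PGC/ERR cells had 18 h at 37 C with pinned compound (23 nL in DMSO). Cells had been seeded at 2,000 per well and pre-incubated 6 h.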

Experiment [14] is described as follows: qHTS assay to identify small molecule agonists of the retinoic acid receptor (RAR) signaling pathway (AID 1159553). The method, boiled down: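 Reporter readout comes from luciferase under RARE control in C3RL4 cells; compound exposure lasts 6 hr at 37 C in 5% CO2, and luminescence is recorded following a 30 min room-temperature incubation with reagent.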

Where “and” joins values, the source holds several entries; their conditions need not be identical. Equal entries are not always repeated. Results filed as inconclusive are left out. Calls of active or inactive are those of the source. Unless noted, calls come from the whole dose curve; as a rule, active = well fitted curve in the direction sought with a large enough effect in the repeat runs; inconclusive = weak or mixed curves; inactive = no such curve, though single readings can be large; an effect the other way counts as inactive or inconclusive.

The values below come from PubChem BioAssay (Tox21).

Chain of Thyrotropin receptor (Homo sapiens) (P16473 whole entry, looked up): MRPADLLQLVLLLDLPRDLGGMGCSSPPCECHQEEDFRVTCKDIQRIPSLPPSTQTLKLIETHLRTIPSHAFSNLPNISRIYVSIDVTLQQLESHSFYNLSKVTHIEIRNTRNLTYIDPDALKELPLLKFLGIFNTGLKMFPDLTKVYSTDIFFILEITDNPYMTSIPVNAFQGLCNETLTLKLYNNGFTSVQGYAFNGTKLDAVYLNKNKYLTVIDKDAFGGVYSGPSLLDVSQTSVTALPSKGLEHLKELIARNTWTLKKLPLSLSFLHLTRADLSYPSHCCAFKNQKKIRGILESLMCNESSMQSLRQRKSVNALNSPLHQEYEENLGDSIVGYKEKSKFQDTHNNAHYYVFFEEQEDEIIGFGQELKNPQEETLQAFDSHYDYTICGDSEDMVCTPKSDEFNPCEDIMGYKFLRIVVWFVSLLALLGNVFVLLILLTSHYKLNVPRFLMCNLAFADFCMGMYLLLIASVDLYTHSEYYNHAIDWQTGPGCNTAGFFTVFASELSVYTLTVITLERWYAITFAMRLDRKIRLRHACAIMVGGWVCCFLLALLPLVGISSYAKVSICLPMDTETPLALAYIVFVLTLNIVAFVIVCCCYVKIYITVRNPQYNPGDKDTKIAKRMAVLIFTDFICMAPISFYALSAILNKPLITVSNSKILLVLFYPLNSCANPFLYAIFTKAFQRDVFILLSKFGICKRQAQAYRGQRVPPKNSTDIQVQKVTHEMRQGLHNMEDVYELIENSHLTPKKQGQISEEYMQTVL
Chain of Nuclear receptor subfamily 1 group I member 3 (Homo sapiens) (Q14994 whole entry, looked up): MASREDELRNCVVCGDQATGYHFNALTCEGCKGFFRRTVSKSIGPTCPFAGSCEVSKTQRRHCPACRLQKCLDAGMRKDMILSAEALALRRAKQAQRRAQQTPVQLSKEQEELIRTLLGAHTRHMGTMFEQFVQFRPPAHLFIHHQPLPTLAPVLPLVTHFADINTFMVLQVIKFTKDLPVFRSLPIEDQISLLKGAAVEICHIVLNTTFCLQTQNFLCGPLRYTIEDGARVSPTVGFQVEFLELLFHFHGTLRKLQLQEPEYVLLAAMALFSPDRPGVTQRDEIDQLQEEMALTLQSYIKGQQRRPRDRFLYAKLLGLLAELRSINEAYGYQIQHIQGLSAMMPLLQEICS
Chain of Luciferin 4-monooxygenase (Photinus pyralis) (P08659 whole entry, looked up): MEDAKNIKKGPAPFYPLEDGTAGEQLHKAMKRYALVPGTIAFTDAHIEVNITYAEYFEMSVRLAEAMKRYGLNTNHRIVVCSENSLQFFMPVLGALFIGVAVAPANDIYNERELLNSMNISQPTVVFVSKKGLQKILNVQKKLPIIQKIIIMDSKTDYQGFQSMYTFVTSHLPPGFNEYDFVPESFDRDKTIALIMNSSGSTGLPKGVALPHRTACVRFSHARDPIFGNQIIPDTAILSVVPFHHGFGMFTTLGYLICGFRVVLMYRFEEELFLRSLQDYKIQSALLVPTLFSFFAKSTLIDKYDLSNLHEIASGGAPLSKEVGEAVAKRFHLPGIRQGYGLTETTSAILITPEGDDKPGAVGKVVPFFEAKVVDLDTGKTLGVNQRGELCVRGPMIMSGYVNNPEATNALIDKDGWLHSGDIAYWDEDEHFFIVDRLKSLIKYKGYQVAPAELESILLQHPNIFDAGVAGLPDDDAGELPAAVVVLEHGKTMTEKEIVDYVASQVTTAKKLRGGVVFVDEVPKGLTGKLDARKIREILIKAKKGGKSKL

Regarding `Cc1cc(Cl)ccc1O[C@H](C)C(=O)O`, the Potency entry in experiment [1], in [2], in experiment [3], in experiment [4], in experiment [5] and in [6] was “inactive” in each case. The Potency entry in [7], in [8] and in experiment [9] was “inactive” throughout.

Consider `BrCBr`, for which the Potency result in experiment [1], in experiment [2], in [3], in [4], in experiment [5] and in experiment [10] was “inactive” in each case. In addition, the Potency entry in experiment [6], in experiment [7], in experiment [11] and in experiment [8] was “inactive” each time.

`Oc1ccc(C(c2ccc(O)cc2)(C(F)(F)F)C(F)(F)F)cc1`: the Potency result in experiment [1], in experiment [3], in experiment [4], in experiment [5], in [13] and in experiment [8] was “inactive” throughout. Further, the Potency is 54.2 µM (active) in [2]; 4.31 µM (active) and 5.45 µM (active) in experiment [6]; 60.8 µM (active) in [12]; 30.5 µM (active) in experiment [11].

As to `N#Cc1ccccc1N`, the Potency entry in experiment [1], in experiment [2], in [3], in [4], in experiment [5] and in [10] was “inactive” throughout. Moreover, the Potency entry in experiment [6], in [7], in [13], in [11] and in experiment [8] was “inactive” each time.

Take `CCOC(=O)CC(=O)CCl`: the Potency entry in experiment [1], in [14], in experiment [3], in [4], in [5] and in [10] was “inactive” each time. Moreover, the Potency result in [6] and in experiment [7] was “inactive” each time.

In the case of `COC[C@H](C)N(C(=O)CCl)c1c(C)csc1C`, the Potency result in experiment [1], in experiment [2], in [3], in [4], in [5] and in experiment [7] was “inactive” in each case. For the same compound, the Potency result in experiment [12], in experiment [13], in experiment [8] and in [9] was “inactive” in each case.

For the compound `CC(=[OH+])/C=C(/C)[O-].CC(=[OH+])/C=C(\C)[O-].CC(=[OH+])/C=C(\C)[O-].[Al]`, the Potency result in [1], in [2], in experiment [4], in experiment [5], in [7] and in experiment [8] was “inactive” throughout. In experiment [9], the Potency result is “inactive”. Besides, the Potency in experiment [3] is 71 µM (active).

For the compound `O=c1c(C2CC(c3ccc(-c4ccc(Br)cc4)cc3)Cc3ccccc32)c(O)sc2ccccc12` (centres undefined), the Potency entry in experiment [1], in experiment [14], in [3], in [4], in experiment [5] and in experiment [10] was “inactive” each time. The Potency entry in experiment [6], in experiment [7], in [13] and in experiment [11] was “inactive” each time. Besides, the Potency in [12] is 11.9 µM (active); in experiment [8] it was 15.1 µM (active).

As for `C[C@H]1O[C@@H](O[C@H]2[C@@H](O)C[C@H](O[C@H]3[C@@H](O)C[C@H](O[C@H]4CC[C@@]5(C)[C@H](CC[C@@H]6[C@@H]5CC[C@]5(C)[C@@H](C7=CC(=O)OC7)CC[C@]65O)C4)O[C@@H]3C)O[C@@H]2C)C[C@H](O)[C@@H]1O`, the Potency entry in experiment [1], in [3], in experiment [6], in [13], in experiment [11] and in experiment [9] was “inactive” each time. Moreover, the Potency in experiment [2] was 43.5 nM (active) and 75 nM (active); in experiment [4] it was 0.0975 µM (active); in [10], 77.4 nM (active) and 422 nM (active); in experiment [8], 98.3 nM (active) and 190 nM (active).

With `Clc1ccc(CSC(Cn2ccnc2)c2ccc(Cl)cc2Cl)cc1` (centres undefined), the Potency entry in experiment [1], in experiment [14], in experiment [3], in experiment [4] and in experiment [11] was “inactive” each time. Moreover, the Potency was 15 µM (active) in experiment [2] and 29.8 µM (active) in experiment [7].

On to `CN(C)[C@@H]1C(=O)C(C(N)=O)=C(O)[C@@]2(O)C(=O)C3=C(O)c4c(O)ccc(Cl)c4[C@@](C)(O)[C@H]3C[C@@H]12`, for which the Potency result in [1], in experiment [14], in experiment [3], in [7], in experiment [11] and in experiment [8] was “inactive” each time.

As to `CC1(C)[C@H](C(=O)O[C@H](C#N)c2cccc(Oc3ccccc3)c2)[C@@H]1/C=C(\Cl)C(F)(F)F`, the Potency entry in experiment [1], in [2], in experiment [3], in experiment [4], in experiment [5] and in experiment [6] was “inactive” in each case. For the same compound, the Potency entry in experiment [7], in [11], in [8] and in experiment [9] was “inactive” in each case.

On to `CC(Cc1ccc(C(C)(C)C)cc1)CN1C[C@@H](C)O[C@@H](C)C1` (some centres undefined), for which the Potency result in experiment [1], in experiment [2], in [3], in [4], in experiment [5] and in [10] was “inactive” throughout. In addition, the Potency entry in experiment [6], in experiment [7], in experiment [12] and in experiment [13] was “inactive” each time.

As for `Oc1c(Br)c(Br)c(Br)c(Br)c1Br`, the Potency result in experiment [1], in experiment [14], in [10] and in experiment [6] was “inactive” each time. Further, in [8], the Potency was 43.9 µM (active).

Consider `CC(C)[C@H](C(=O)O[C@H](C#N)c1cccc(Oc2ccccc2)c1)c1ccc(Cl)cc1`, for which the Potency result in [1], in experiment [2], in experiment [3], in experiment [4], in [5] and in [7] was “inactive” each time. The Potency result in experiment [8] is “inactive”.

As to `O=[N+]([O-])c1cc(C(F)(F)F)c(Cl)c([N+](=O)[O-])c1Cl`, the Potency in experiment [1] is 48.6 µM (active); in [2], 54.5 µM (active); in experiment [3], 79.6 µM (active); in [4], 43.3 µM (active); in experiment [7], 48.6 µM (active); in experiment [8], 7.76 µM (active). Moreover, in experiment [9], the Potency was 31.8 µM (active). In addition, the Potency entry in experiment [13] is “inactive”.

On to `Clc1ccc(-c2ccccc2)cc1`, for which the Potency entry in [1], in experiment [2], in experiment [4], in [5], in [10] and in experiment [6] was “inactive” in each case. In addition, the Potency result in experiment [7], in [12], in [13], in experiment [11] and in experiment [8] was “inactive” each time.

As to `C=CC(=O)N(C)C`, the Potency result in [1], in experiment [3], in [4], in experiment [5], in [7] and in experiment [13] was “inactive” each time. Moreover, the Potency entry in experiment [11], in [8] and in [9] was “inactive” in each case.

As for `[Cd+2].[Cl-].[Cl-]`, the Potency entry in experiment [1] was “inactive”. Also, the Potency in experiment [2] is 24.5 µM (active) and 6.11 µM (active); in experiment [4], 5.49 µM (active) and 9.69 µM (active); in [5], 4.36 µM (active) and 9.69 µM (active); in [7], 4.9 µM (active) and 2.73 µM (active); in [8] it was 55.4 µM (active); in [9] it was 50.9 µM (active) and 56.6 µM (active).

On to `CC(=O)[O-].CC(=O)[O-].O.O.[Cd+2]`, for which the Potency entry in experiment [1] is “inactive”. Moreover, the Potency in experiment [2] is 26.9 µM (active); in experiment [4] it was 5.37 µM (active); in experiment [5], 6.76 µM (active); in [7], 12 µM (active); in experiment [8] it was 34.2 µM (active).
